From ChEMBL document CHEMBL1157539, “Thousands of chemical starting points for antimalarial lead identification” (Nature, 2010)
Values joined by “and” are separate entries in the source; they are usually repeats but may differ in a detail not shown here. Equal entries are not always repeated.

Assays:
Assay type in all cases: functional
Plasmodium falciparum [1] = assay: GSK_TCMDC: Inhibition of Plasmodium falciparum 3D7 in whole red blood cells, using parasite LDH activity as an index of growth. Test compounds present at 2uM
Plasmodium falciparum [2] = assay: GSK_TCMDC: Inhibition of Plasmodium falciparum Dd2 in whole red blood cells, using parasite LDH activity as an index of growth. Test compounds present at 2uM
HepG2 = assay: GSK_TCMDC: Percent inhibition of human HepG2 cell line. Test compounds present at 10uM.

Question: With CCOC(=O)c1c(CN2CCCC2)n(-c2ccccc2)c2cc(Br)c(O)cc12 as the compound, how does the Inhibition (Plasmodium falciparum [1]) read?
Answer: 83%

Question: And the Inhibition (Plasmodium falciparum [2])?
Answer: 53%

Question: What about the Inhibition (HepG2) of the same compound?
Answer: 0%

Question: With O=C(O)C(F)(F)F.O=S(=O)(NC1CCN(c2ccnc3cc(Cl)ccc23)C1)c1ccc(C(F)(F)F)cc1 (centres undefined) as the compound, how does the Inhibition (Plasmodium falciparum [1]) read?
Answer: 100%

Question: What about the Inhibition (Plasmodium falciparum [2]) of the same compound?
Answer: 98%

Question: And the Inhibition (HepG2)?
Answer: 20%

Question: Which Inhibition (Plasmodium falciparum [1]) does the source give for Cc1cc(-c2ccc(NC(=O)c3coc4ccc(N5CC(C)N(C)C(C)C5)cc34)cc2C)cc(C)n1.Cl (centres undefined) here?
Answer: 94%

Question: And the Inhibition (Plasmodium falciparum [2])?
Answer: 62%

Question: What about the Inhibition (HepG2) of the same compound?
Answer: 13%

Question: What does the source list for Cc1cccc(CN2CCCN(Cc3ccc(C(=O)Nc4ccc(C)c(F)c4)cc3)CC2)c1.O=C(O)C(F)(F)F?
Answer: Inhibition (Plasmodium falciparum [1]): 85%; Inhibition (Plasmodium falciparum [2]): 3%; Inhibition (HepG2): 47%

Question: What does the source list for CCN1CCC(N2CCC(C(=O)Nc3cccc(-c4cccc(Cl)c4)c3)CC2)CC1?
Answer: Inhibition (Plasmodium falciparum [1]): 91%; Inhibition (Plasmodium falciparum [2]): 82%; Inhibition (HepG2): 54%

Question: What does the source list for CC(C)(C)c1ccc(NC(=O)c2ccc(CN3CCCN(Cc4ccsc4)CC3)cc2)cc1.O=C(O)C(F)(F)F?
Answer: Inhibition (Plasmodium falciparum [1]): 96%; Inhibition (Plasmodium falciparum [2]): 0%; Inhibition (HepG2): 50%

Question: With COc1ccccc1CCNc1nc(C)cc(N[C@@H](CC(C)C)C(=O)NCCc2ccccc2)n1.O=C(O)C(F)(F)F as the compound, how does the Inhibition (Plasmodium falciparum [1]) read?
Answer: 97%

Question: And the Inhibition (Plasmodium falciparum [2])?
Answer: 81%

Question: What about the Inhibition (HepG2) of the same compound?
Answer: 12%

Question: O=C(Cn1c(CCc2cccc(F)c2F)nc(=O)c2ccccc21)N(CCCN1CCCCC1)Cc1ccc(-c2ccc(C(F)(F)F)cc2)cc1.O=C(O)C(O)C(O)C(=O)O was tested. Which Inhibition (Plasmodium falciparum [1]) did it give?
Answer: 100%

Question: What about the Inhibition (Plasmodium falciparum [2]) of the same compound?
Answer: 94%

Question: What about the Inhibition (HepG2) of the same compound?
Answer: 100%

Question: For N#Cc1ccc(CN2CCC(Oc3ccc(NC(=O)c4cccs4)cc3)C2)cc1.O=C(O)C(F)(F)F (centres undefined), which Inhibition (Plasmodium falciparum [1]) is on record?
Answer: 82%

Question: What about the Inhibition (Plasmodium falciparum [2]) of the same compound?
Answer: 65%

Question: What about the Inhibition (HepG2) of the same compound?
Answer: 5%

Question: Which results are given for O=C1COc2ccc3ccccc3c21?
Answer: Inhibition (Plasmodium falciparum [1]): 99%; Inhibition (Plasmodium falciparum [2]): 3%; Inhibition (HepG2): 0%

Question: For COc1cc2c(cc1S(=O)(=O)c1ccc(NC(=O)Nc3ccc(F)cc3)cc1)CCN(C)CC2.Cl, which Inhibition (Plasmodium falciparum [1]) is on record?
Answer: 99%

Question: And the Inhibition (Plasmodium falciparum [2])?
Answer: 55%

Question: What about the Inhibition (HepG2) of the same compound?
Answer: 0%

Question: What does the source list for CCOc1cc(C(=O)NCCN2CCCCC2)ccc1-c1nc2cc(Cl)ccc2[nH]1?
Answer: Inhibition (Plasmodium falciparum [1]): 99%; Inhibition (Plasmodium falciparum [2]): 8%; Inhibition (HepG2): 4%

Question: How did the Inhibition (Plasmodium falciparum [1]) turn out when CCNc1cc(C)nc(Nc2ccc(NC(=O)c3ccccc3)cc2)n1 was run?
Answer: 100%

Question: And the Inhibition (Plasmodium falciparum [2])?
Answer: 63%

Question: And the Inhibition (HepG2)?
Answer: 41%

Question: What does the source list for Cl.N=C(N)NN=Cc1cc([N+](=O)[O-])ccc1Sc1ccccc1CO?
Answer: Inhibition (Plasmodium falciparum [1]): 84%; Inhibition (Plasmodium falciparum [2]): 0%; Inhibition (HepG2): 25%

Question: How did the Inhibition (Plasmodium falciparum [1]) turn out when c1ccc(CN2CCC(NCc3cccc(-c4cncc5ccccc45)c3)CC2)cc1 was run?
Answer: 92%

Question: And the Inhibition (Plasmodium falciparum [2])?
Answer: 11%

Question: And the Inhibition (HepG2)?
Answer: 29%

Question: With Cc1[nH]c2cc(F)ccc2c(=O)c1Cc1ccc(Cl)cc1.Cc1[nH]c2cccc(F)c2c(=O)c1Cc1ccc(Cl)cc1 as the compound, how does the Inhibition (Plasmodium falciparum [1]) read?
Answer: 94% and 93%

Question: What about the Inhibition (Plasmodium falciparum [2]) of the same compound?
Answer: 92% and 94%

Question: And the Inhibition (HepG2)?
Answer: 7% and 6%

Question: Which results are given for O=C(/C=C/c1ccc(Cl)c(Cl)c1)NCCCCCN1CCC(C(=O)Nc2ccc(Cl)c(Cl)c2)CC1?
Answer: Inhibition (Plasmodium falciparum [1]): 98%; Inhibition (Plasmodium falciparum [2]): 0%; Inhibition (HepG2): 73%

Question: How did the Inhibition (Plasmodium falciparum [1]) turn out when Cc1ccc2nc(C)cc(N/N=C/c3ccccc3[N+](=O)[O-])c2c1 was run?
Answer: 100%

Question: And the Inhibition (Plasmodium falciparum [2])?
Answer: 100%

Question: What about the Inhibition (HepG2) of the same compound?
Answer: 5%

Question: What does the source list for O=C(Nc1ccc(-c2csc(-c3nc4ccccc4[nH]3)c2)cc1)Nc1ccc(Cl)c(Cl)c1?
Answer: Inhibition (Plasmodium falciparum [1]): 93%; Inhibition (Plasmodium falciparum [2]): 18%; Inhibition (HepG2): 75%

Question: With COc1ccc(CCCCN2C(=O)C(c3ccccc3)(c3ccccc3)N=C2N)cc1.O=C(O)C(F)(F)F as the compound, how does the Inhibition (Plasmodium falciparum [1]) read?
Answer: 97%

Question: And the Inhibition (Plasmodium falciparum [2])?
Answer: 95%

Question: And the Inhibition (HepG2)?
Answer: 40%

Question: How did the Inhibition (Plasmodium falciparum [1]) turn out when C[C@H](CNc1ccnc(Nc2ccc3[nH]c(=O)[nH]c3c2)n1)c1ccccc1.O=CO was run?
Answer: 100%

Question: And the Inhibition (Plasmodium falciparum [2])?
Answer: 0%

Question: What about the Inhibition (HepG2) of the same compound?
Answer: 61%

Question: Which results are given for CCOCc1cnc(C)nc1CNC(=O)c1c(C)[nH]c2ccc(C)cc12?
Answer: Inhibition (Plasmodium falciparum [1]): 84%; Inhibition (Plasmodium falciparum [2]): 65%; Inhibition (HepG2): 8%

Question: Which Inhibition (Plasmodium falciparum [1]) does the source give for Cn1cc(C2CCN(CCCCNC(=O)c3ccc(C(=O)Nc4ccc(C#N)cc4)cc3)CC2)c2ccccc21 here?
Answer: 100%

Question: And the Inhibition (Plasmodium falciparum [2])?
Answer: 58%

Question: What about the Inhibition (HepG2) of the same compound?
Answer: 16%

Question: Which Inhibition (Plasmodium falciparum [1]) does the source give for Cc1ccc(C(=O)Nc2cc(C(F)(F)F)cc(C(F)(F)F)c2)cc1[N+](=O)[O-] here?
Answer: 100%

Question: And the Inhibition (Plasmodium falciparum [2])?
Answer: 61%

Question: And the Inhibition (HepG2)?
Answer: 17%

Question: With Cc1ccc(NC(=S)N2CCCN(CCCCCNC(=O)/C=C/c3ccc(Cl)c(Cl)c3)CC2)cc1Cl as the compound, how does the Inhibition (Plasmodium falciparum [1]) read?
Answer: 93%

Question: And the Inhibition (Plasmodium falciparum [2])?
Answer: 5%

Question: What about the Inhibition (HepG2) of the same compound?
Answer: 14%

Question: For CCCN(Cc1ccc(C)cc1)Cc1cc(=O)c2cc(Cl)ccc2[nH]1, which Inhibition (Plasmodium falciparum [1]) is on record?
Answer: 86%

Question: And the Inhibition (Plasmodium falciparum [2])?
Answer: 91%

Question: And the Inhibition (HepG2)?
Answer: 51%

Question: Cc1ccccc1Oc1nc2ccccc2nc1SCC(=O)NC(C)C was tested. Which Inhibition (Plasmodium falciparum [1]) did it give?
Answer: 97%

Question: What about the Inhibition (Plasmodium falciparum [2]) of the same compound?
Answer: 55%

Question: What about the Inhibition (HepG2) of the same compound?
Answer: 0%

Question: Cl.NOCCCOc1ccc(Cl)cc1 was tested. Which Inhibition (Plasmodium falciparum [1]) did it give?
Answer: 98%

Question: What about the Inhibition (Plasmodium falciparum [2]) of the same compound?
Answer: 0%

Question: And the Inhibition (HepG2)?
Answer: 12%
